Measurements from PubChem BioAssay.
Where “and” joins values, the source holds several entries; their conditions need not be identical. Identical values can stand only once. Calls of active or inactive are those of the source.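 How the source made its calls, unless noted: active means inhibition at or above 50% relative to wild type and mutant plate controls; inactive means inhibition below 50%.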

Key:
[1] = inhibitors of TNFa-induced NFkB p65 translocation, primary screen, imaging, HUVEC, MLSMR starter and 10KST1 sets (AID 438;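 active means inhibition above 20% together with a positive visual image hit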;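 further: compound added about 3h40 before a 20 min TNFalpha stimulation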;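 on inhibition: signal is the nuclear over cytoplasmic p65 intensity ratio per well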); conditions: HUVEC TNFa-induced p65 nuclear translocation; cell count: measured here: nuclei count (cytotoxicity indicator), at 2.08 µM; inhibition: at 2 µM, stronger effect = higher value, 0% TNFa-plus-vehicle, 100% no-TNFa wells
[2] = inhibitors of mutant huntingtin aggregation, primary screen, imaging, exon1htt(103Q)mCFP cells, high-content imaging (AID 483;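 active means visual image review flags a hit and inhibition of aggregation exceeds 20%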;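 further: compound exposure lasted 3 days before fixation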;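 on nuclei count: percent of the per-plate median nuclei count of sample wells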); conditions: exon1htt(103Q)mCFP cell line, aggregate imaging, at 2 µM; inhibition of aggregation: stronger effect = higher value; nuclei count: measured here: cell count, toxicity
[3] = inhibitors of E-selectin induction by TNFa, primary screen, imaging, HUVEC, immunofluorescence, MLSMR starter and 10KST1 sets (AID 487;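 active means visually confirmed hit in the image check and inhibition above 20%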;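 on inhibition: signal is fraction of cell area covered by stained E-selectin grains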;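 on nuclei count: 100% = median nuclei count of all wells on the same plate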); conditions: HUVEC TNFalpha-induced E-selectin immunofluorescence imaging, at 2 µM; inhibition: stronger effect = higher value; nuclei count: measured here: cell number, toxicity
[4] = DUSP6 inhibitors restoring Erk phosphorylation by chemical complementation, primary imaging in DUSP6-transfected HeLa (AID 609;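 active means compounds giving at least 50% inhibition in the cell-based MKP-3 phosphatase rescue imaging test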;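 on inhibition: phospho-Erk level distribution per well compared with pooled transfected vehicle control wells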); conditions: HeLa MKP-3 transfected, phospho-Erk imaging KS statistic, at 10 µM, cells stimulated with TPA for 15 min
[5] = molecular target: Dual specificity protein phosphatase 6 (Homo sapiens) (UniProt Q16828); test: as above; conditions: HeLa MKP-3 transfected, phospho-Erk imaging KS statistic; at 10 µM; stronger effect = higher value; cells stimulated with TPA for 15 min
[6] = molecular target: Voltage-gated potassium channel subunit beta-2 (Rattus norvegicus) (UniProt P62483); test: KvBeta enzyme negative modulators, primary screen, biochemical, NADPH fluorescence (AID 622;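 active means fluorescence slope higher than the sample average by over 3 SD, cut at about -0.22 in these data, passing the limit was not always enough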;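 further: slope of raw intensity against log time taken from 70 to 1610 s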); conditions: recombinant KvBeta, 4-cyanobenzaldehyde reduction, at 10 µM, stronger effect = higher value
[7] = molecular target: Voltage-gated potassium channel subunit beta-2 (Rattus norvegicus) (UniProt P62483); test: KvBeta positive modulators, primary screen, biochemical, NADPH fluorescence (AID 623;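 active means NADPH fluorescence slope more negative than the mean of all samples by about 3 SD, 99.7% confidence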;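 further: fluorescence intensity change per second fitted from 20 to 320 s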); conditions: Recombinant KvBeta, NADPH fluorescence decrease slope, 10 min; at 10 µM; stronger effect = lower value
[8] = molecular target: Alpha-2C adrenergic receptor (Homo sapiens) (UniProt P18825); test: modulators of alpha2C/GIRK thallium flux, primary screen, cell-based, HEK293 alpha2C/GIRK1/2 (AID 624;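 active means fluorescence slope after compound addition differing from the mean of all screened samples at 99.7% confidence, in either direction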;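 further: slope of fluorescence ratio to pre-addition baseline per second over 15 to 24 s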); conditions: thallium flux BTC fluorescence, at 10 µM, actives lie on both sides
[9] = inhibitors of larval lipid processing in zebrafish, primary screen, whole organism, PED6 fluorescence, gall bladder and intestine (AID 686;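 active means a full or partial loss of lipid-probe fluorescence in the fish gall bladder, intestine or both, judged by eye; inactive means no fluorescence loss, or compound toxic to the fish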;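 further: larvae 5 to 7 days old with five fish per well; signal comes from phospholipase A2 cleavage of quenched PED6 carried via bile; overnight exposure to compound and PED6 before scoring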); conditions: Zebrafish larvae PED6 lipid processing, fluorescence scoring; screened at 20 µM (by protocol)
[10] = inhibitors of Chlamydomonas gravitaxis, primary screen, whole organism, Chlamydomonas reinhardtii, WT vs cilia-less mutant, absorbance, 96-well (AID 463189); conditions: OD600 absorbance, 2 days, at 10 µM, stronger effect = higher value;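 further: 0% = wild type cc124 cells in DMSO and 100% = ciliumless bld1 mutant cells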
[11] = inhibitors of Sendai virus-induced IRF3 signaling, primary screen, TLR/RLR signaling modifier project, cell-based, Sendai virus stimulus, luciferase, 10K MLSCN set (AID 602276;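 active means inhibition at or above 50% at 10 µM; inactive means inhibition below 50%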;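 further: firefly luciferase from ISG56 promoter only with Renilla not read in this screen; 0% = Sendai virus plus DMSO and 100% = medium plus DMSO without virus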); conditions: HEK293 RL24 IRF3 luciferase reporter, at 10 µM, stronger effect = higher value
[12] = inhibitors of poly I:C-induced TLR3 signaling, primary screen, cell-based, poly I:C stimulus, luciferase, 10K MLSCN set (AID 602277;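 active means inhibition of the reporter signal at or above 50%; inactive means inhibition below 50%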); conditions: HEK293-TLR3 RL24 IRF3 luciferase reporter, at 10 µM, stronger effect = higher value
[13] = measured here: cell density z-score
[14] = measured here: nuclear c-Myc green intensity z-score
[15] = measured here: nuclear pErk red intensity z-score, stronger effect = higher value

Chain of Dual specificity protein phosphatase 6 (Homo sapiens) (Q16828 whole entry, looked up): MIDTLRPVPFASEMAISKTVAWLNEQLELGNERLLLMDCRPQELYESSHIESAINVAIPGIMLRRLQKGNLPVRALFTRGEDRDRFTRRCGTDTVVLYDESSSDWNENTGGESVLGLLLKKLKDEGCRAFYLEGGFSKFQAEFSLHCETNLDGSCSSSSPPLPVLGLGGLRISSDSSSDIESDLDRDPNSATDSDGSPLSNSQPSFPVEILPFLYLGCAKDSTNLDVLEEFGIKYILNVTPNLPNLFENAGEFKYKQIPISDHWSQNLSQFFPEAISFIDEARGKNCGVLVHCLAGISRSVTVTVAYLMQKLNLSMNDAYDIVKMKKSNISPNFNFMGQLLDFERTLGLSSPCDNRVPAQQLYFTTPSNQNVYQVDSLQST
Chain of Voltage-gated potassium channel subunit beta-2 (Rattus norvegicus) (P62483 whole entry, looked up): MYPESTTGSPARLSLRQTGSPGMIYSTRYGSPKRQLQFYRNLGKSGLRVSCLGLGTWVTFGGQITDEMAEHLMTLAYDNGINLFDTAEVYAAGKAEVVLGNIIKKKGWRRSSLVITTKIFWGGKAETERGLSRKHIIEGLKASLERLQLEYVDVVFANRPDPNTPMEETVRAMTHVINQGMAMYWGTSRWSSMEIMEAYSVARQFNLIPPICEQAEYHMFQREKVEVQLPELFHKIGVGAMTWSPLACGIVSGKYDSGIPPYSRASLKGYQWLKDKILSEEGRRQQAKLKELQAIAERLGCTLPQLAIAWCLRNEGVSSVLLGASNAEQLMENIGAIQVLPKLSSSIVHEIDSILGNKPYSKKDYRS
Chain of Alpha-2C adrenergic receptor (Homo sapiens) (P18825 whole entry, looked up): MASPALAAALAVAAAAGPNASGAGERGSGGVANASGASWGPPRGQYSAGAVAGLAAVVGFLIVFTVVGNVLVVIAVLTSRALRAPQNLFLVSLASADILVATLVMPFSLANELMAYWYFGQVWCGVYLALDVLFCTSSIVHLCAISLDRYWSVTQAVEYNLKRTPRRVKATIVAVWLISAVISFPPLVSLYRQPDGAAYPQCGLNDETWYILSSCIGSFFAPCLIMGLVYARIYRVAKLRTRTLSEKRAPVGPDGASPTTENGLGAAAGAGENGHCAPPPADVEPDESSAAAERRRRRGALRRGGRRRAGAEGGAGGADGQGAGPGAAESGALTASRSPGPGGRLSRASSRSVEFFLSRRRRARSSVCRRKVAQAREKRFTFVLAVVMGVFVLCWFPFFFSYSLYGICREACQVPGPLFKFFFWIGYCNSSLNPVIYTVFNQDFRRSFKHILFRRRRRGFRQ

Row | Structure (SMILES) | cell count [1] | inhibition [1] | inhibition of aggregation [2] | nuclei count [2] | inhibition [3] | nuclei count [3] | z-score [4, 13] | z-score [4, 14] | z-score [4, 15] | inhibition [5] | fluorescence slope [6] | NADPH fluorescence slope [7] | slope [8] | outcome [9] | inhibition [10] | inhibition [11] | inhibition [12]
1 | O=C(CCNNC(=O)c1ccncc1)NCc1ccccc1 | 595 | 2.2% (inactive) | -4.6% (inactive) | 104% | -81.8% (inactive) | 117% | -1.05 | -0.737 | 0.12 | 8% (inactive) | -0.485 (inactive) | -7.6e-05 (inactive) | 0.00448 (inactive) | inactive | 4.6% (inactive) and 1.15% (inactive) | -7.31% (inactive) | 21.4% (inactive)
2 | CCCCc1c(O)nc(SCCN(C)C)n(-c2ccccc2)c1=O | 326 | -8.8% (inactive) | 2.2% (inactive) | 94.9% | -40.2% (inactive) | 96.4% | -1.09 | 2.21 | 0.182 | 12.3% (inactive) | -0.438 (inactive) | -0.000152 (inactive) | 0.00653 (inactive) | inactive | -12.4% (inactive) | 7.92% (inactive) | 1.23% (inactive)
3 | O=C(Nc1ccc2c(c1)OCO2)c1cncc(Br)c1 | 613 | -11% (inactive) | -11.9% (inactive) | 87.1% | -29.9% (inactive) | 149% | 1.08 | -0.36 | -1.03 | 19.1% (inactive) | -0.419 (inactive) | -3.7e-05 (inactive) | 0.00513 (inactive) | inactive | -3.07% (inactive) | -15.3% (inactive) | -51.1% (inactive)
4 | NS(=O)(=O)c1cc2c(cc1Cl)NC(CSCc1ccccc1)=NS2(=O)=O | 643 | -8.9% (inactive) | 13.9% (inactive) | 103% | -78.7% (inactive) | 116% | -0.00243 | -0.584 | -0.561 | 9.37% (inactive) | -0.459 (inactive) | -7.8e-05 (inactive) | 0.00625 (inactive) | inactive | 2.85% (inactive) | 10.8% (inactive) | 33.9% (inactive)
5 | Fc1ccccc1-c1nc(NCCCN2CCOCC2)c2ccccc2n1 | 480 | -0.7% (inactive) | -2.8% (inactive) | 108% | -89.4% (inactive) | 130% | 0.781 | -1.18 | -0.632 | 27.5% (inactive) | -0.448 (inactive) | -1.9e-05 (inactive) | 0.00649 (inactive) | inactive | 7.49% (inactive) | -10.9% (inactive) | -2.43% (inactive)
6 | COc1ccc(C2CNC(=O)C2)cc1OC1CCCC1 (stereo not given) | 595 | -1.7% (inactive) | -10.3% (inactive) | 97.8% | -59.8% (inactive) | 124% | -1.08 | -0.0715 | 0.178 | 3.45% (inactive) | -0.507 (inactive) | -0.000115 (inactive) | 0.00579 (inactive) | inactive | 0.165% (inactive) and 12.7% (inactive) | 15.5% (inactive) | 0.301% (inactive)
7 | CN(C=C1C(=O)CC(C)(C)CC1=O)CCN1CCNCC1 | 624 | -4.9% (inactive) | -3.7% (inactive) | 97.1% | -43.7% (inactive) | 121% | -0.672 | -0.802 | 1.89 | -1.98% (inactive) | -0.519 (inactive) | -5.2e-05 (inactive) | 0.00485 (inactive) | inactive | 6.8% (inactive) | 14.6% (inactive) | 16.6% (inactive)
8 | CN(C)CCC=C1c2ccccc2CCc2ccccc21 | 541 | -3.1% (inactive) | 2.1% (inactive) | 107% | -17.7% (inactive) | 126% | 0.892 | -0.494 | 0.732 | -0.493% (inactive) | -0.449 (inactive) | -6.5e-05 (inactive) | 0.00605 (inactive) | inactive | 6.87% (inactive) and 12.5% (inactive) | -9.05% (inactive) | 51% (active)
9 | CC(=O)NS(=O)(=O)c1ccc(N)cc1 | 651 | 7.7% (inactive) | 12.5% (inactive) | 97.6% | -106% (inactive) | 120% | -1.23 | 1.33 | -0.291 | 14.6% (inactive) | -0.508 (inactive) | -4.5e-05 (inactive) | 0.00641 (inactive) | inactive | 46.5% (inactive) | 11.7% (inactive) | 26.8% (inactive)
10 | C[C@]12CC[C@@H]3c4ccc(O)cc4CC[C@H]3[C@@H]1CCC2=O | 576 | -0.3% (inactive) | 3.1% (inactive) | 98% | -80.9% (inactive) | 120% | -8.47 | 2.04 | 2.06 | 17.3% (inactive) | -0.463 (inactive) | -3.3e-05 (inactive) | 0.00425 (inactive) | inactive | -0.014% (inactive) and 40.8% (inactive) | 8.21% (inactive) | 34.8% (inactive)
